Where “and” joins values, the source holds several entries; their conditions need not be identical. Equal entries are not always repeated. Records with an inconclusive call do not appear. A number with no mark means an inactive call. Calls of active or inactive are those of the source. The call rests on the fitted dose curve; in most records, active means well fitted curve in the direction sought with a large enough effect; inconclusive means small, poorly fitted or top-dose-only effect, or another doubt; inactive means no such curve, though single readings can be large; an effect the other way counts as inactive or inconclusive.
How the values were obtained:
[1] = Viability qHTS for spleen associated tyrosine kinase inhibitor (SYKi) drug resistant MV4-11 cells (AID 1963824); further: nearly all actives have a fitted effect of over 35% in size
Procedure, shortened: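 SYK-inhibitor-resistant MV4-11 AML cells were seeded at 500 per well onto compound and cultured 72 hours (37 °C, 5% CO2). CellTiter-Glo was then added, and after 10 min at room temperature, luminescence gave viability.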

[2] = Cellular viability qHTS for adrenocortical cancer (ACC) cell line SW-13 (AID 1963989); details: SW-13 ACC cells viability, CellTiter-Glo, 48 h; activity (max response): active compounds read low; further: nearly all actives have a fitted effect of over 65% in size;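 on activity (max response): cells grown in serum-free medium with ITS supplement; on the % scale 0 is the no-effect control and ±100 the full control effect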
Procedure, shortened: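 IC50 and maximal-response values come from four-parameter logistic fits of titration data. SW-13 cells in serum-free medium received compounds (up to 46 uM final) for 48 h before CellTiter-Glo luminescence.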

[3] = Cellular viability qHTS for adrenocortical cancer (ACC) cell line NCI-H295R (AID 1963990); further: nearly all actives have a fitted effect of over 60% in size
Procedure, shortened: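 Adrenocortical carcinoma cells, suspended at 300 000 cells/mL in serum-free DMEM plus ITS, rested overnight before pin transfer of compound. After two days' incubation, ATP-dependent luminescence was recorded and curve-fitted.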
Potency means the concentration at half of the fitted maximal effect.

Row | Compound | Potency [1] | activity (max response) [2] [%] | Potency [3] | Potency [2]
1 | COc1ccnc2[nH]cc(C(=O)C(=O)N3CCN(C(=O)c4ccccc4)C[C@H]3C)c12 | inactive | 1.31 | inactive | –
2 | COc1ccc(OC)c(C(O)CNC(=O)CN)c1 (stereo not given) | inactive | 12.3 | inactive | –
3 | CC(=O)O/N=C1/C(c2c(O)[nH]c3cc(Br)ccc23)=Nc2ccccc21 | 0.209 µM (active) | – | 15.8 µM (active) | 25.1 µM (active)
4 | Cc1cc(/C=c2/sc3nc4ccccc4n3c2=O)c(C)n1-c1ccccc1 | 10.5 µM (active) | -15.5 | inactive | –
5 | COC1CC(C(=O)c2ccc3c(N)ncc(-c4ccc(-c5cnn(C)c5)cc4)c3n2)C1 (stereo not given) | 0.296 µM (active) | -16.1 | inactive | –
6 | Cc1cc(OI)c(C(C)C)cc1-c1cc(C(C)C)c(OI)cc1C | inactive | 11.4 | inactive | –
7 | O=C(NC[C@H](O)CN1CCc2ccccc2C1)c1ccnc(NC2CCC2)c1 | 6.61 µM (active) | -19.6 | inactive | –
8 | CN(C)CCC[C@@]1(c2ccc(F)cc2)OCc2cc(C#N)ccc21 | 8.41 µM (active) | -9.39 | inactive | –
9 | COc1ccc([C@@H]2CC(=O)c3c(O)cc(O[C@@H]4O[C@H](CO[C@@H]5O[C@@H](C)[C@H](O)[C@@H](O)[C@H]5O)[C@@H](O)[C@H](O)[C@H]4O)cc3O2)cc1O | 8.33 µM (active) | 3.7 | inactive | –
10 | C/C=C/C=N/NC(=O)c1ccncc1 | inactive | -0.764 | inactive | –
11 | CC(=O)NC(CS)C(=O)O (stereo not given) | inactive | -2.17 | inactive | –
12 | COc1cc(C(=S)N2CCOCC2)cc(OC)c1OC | inactive | 1.86 | inactive | –
13 | CC1CC(OC(=O)c2ccccc2O)CC(C)(C)C1 (stereo not given) | inactive | 10.4 | inactive | –
14 | C/C=C(/C(=C/C)c1ccc(O)cc1)c1ccc(O)cc1 | 14.8 µM (active) | – | 23.1 µM (active) and 6.31 µM (active) | 14.1 µM (active)
15 | Nc1ccc(S(=O)(=O)NCc2ccccc2)cc1 | inactive | -7 | inactive | –
16 | CN1CC[C@@H](NC(=O)Nc2ccc(C#N)cc2)C[C@@H]1c1nc2ccccc2[nH]1 | 18.6 µM (active) | -1.78 | inactive | –
17 | CN1Cc2c(N)cccc2C(c2ccccc2)C1 (stereo not given) | inactive | -0.946 | inactive | –
18 | COc1cc(C)[nH]c(=O)c1CN1CCc2c(Cl)cc([C@H](OC)C3COC3)c(Cl)c2C1=O | inactive | -0.836 | inactive | –
19 | CC1(C)O[C@@H]2C[C@H]3[C@@H]4CCC5=CC(=O)CC[C@]5(C)[C@@]4(F)[C@@H](O)C[C@]3(C)[C@]2(C(=O)CCl)O1 | 18.8 µM (active) | 9.64 | inactive | –
20 | CC(=O)N(c1onc(C)c1C)S(=O)(=O)c1ccc(N)cc1 | inactive | 0.743 | inactive | –
21 | O=C(Nc1ccc(Cl)cc1)Nc1ccc(Cl)c(C(F)(F)F)c1 | 7.5 µM (active) | – | 1.84 µM (active) | 2.91 µM (active)
22 | C[C@@H](Nc1ncnc2[nH]c(-c3ccc(O)cc3)cc12)c1ccccc1 | 5.17 µM (active) and 10.5 µM (active) | – | 11.2 µM (active) | 3.98 µM (active)
23 | Nc1ccc(C(=O)N2CC3CC(CN(Cc4ccccc4)C3)C2)cc1 | inactive | 7.04 | inactive | –
24 | Cc1onc(-c2c(Cl)cccc2Cl)c1C(=O)Cl | inactive | 17.1 | inactive | –
25 | CS(=O)(=O)c1ccc(-c2nnc(/C=C/c3nnc(-c4ccc(C#N)cc4)o3)n2-c2ccccc2Cl)nc1 | 14.8 µM (active) | -6.81 | inactive | –
26 | Nc1ncnc2c1ncn2[C@@H]1O[C@H](CO)[C@@H](O)[C@H]1O | inactive | -13.6 | inactive | –
27 | COc1nc(N)nc2c1ncn2C1OC(CO)C(O)C1O (stereo not given) | inactive | 12 | inactive | –
28 | CCCC(=O)Nc1ccc(O)c(C(C)=O)c1 | inactive | 10.4 | inactive | –
29 | O=C(Nc1ccc(C(=O)O)c(O)c1)c1ccccc1 | inactive | 1.55 | inactive | –
30 | CNCCCOc1cc(F)c(-c2c(Cl)nc3ncnn3c2N[C@@H](C)C(F)(F)F)c(F)c1 | 0.0372 µM (active) | – | 0.112 µM (active) | 0.0501 µM (active)

— PubChem BioAssay (NCATS)
